# Rows were chosen to be rich in hits. Some 21% of all compounds tested hit in one or more screens of this group.
# Shiga toxin inh: Shiga toxin inhibition | Vero cells, Shiga toxin protein synthesis inhibition reporter | inhibition, % at 38.7 µM | hit rate 9.2% among 290,000; in the data active means inhibition mostly above about 28%, no sharp cut-off; inactive means mostly below about 43%
# Pf growth 48h: inhibits P. falciparum growth in the first generation, 48 h; hit rate 5.9% among 310,000; P. falciparum luciferase growth in erythrocytes, 48 h; Potency, µM (titrated, usually from 28.7 µM), actives largely listed as inhibitors; AID 504832
#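 Here the parasites carry a stable luciferase gene and grow inside erythrocytes in Albumax-based RPMI medium with compound for one erythrocytic cycle. Activity is scored as loss of luminescent signal.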
# Pf growth 96h: P. falciparum growth inhibition at 96 hour, primary screen for plastid delayed-death inhibitors; P. falciparum luciferase reporter growth, 96 h; Potency, µM (highest dose often 28.7 µM), hits mostly inhibitors; hit rate 6.9% among 320,000; AID 504834
#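 Cell-based qHTS: luciferase-tagged P. falciparum in erythrocytes (2% hematocrit, 0.05% parasitemia final) incubated with compounds for 96 hours, 37 C, 5% CO2; luciferase detection reagent then added and luminescence measured.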
# CHX counter: counter-screen hit for Shiga toxin inhibitors, cycloheximide | cell reporter, cycloheximide protein synthesis inhibition counterscreen | max response, % | hit rate 12% among 300,000; in the data active means max response mostly above about 13%, no sharp cut-off; inactive means mostly below about 14%; further: read at 38.3 µM for the half of the compounds with a filed dose
# NS1 function inh: influenza NS1 inhibition. Potency, µM (highest dose often 46.1 µM). hit rate 0.4% among 270,000. AID 2326; calls by dose curve; further: actives are rising curves; nearly all actives have a fitted effect of over 50% in size
#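 A cell-based growth assay was used: compounds that relieve NS1-induced slow growth of budding yeast raise OD600. Assay medium was yeast nitrogen base with ammonium sulphate and -URA supplement, pH 6.0, with 2% galactose.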
# Hits are given with their value; n = inactive; u = inconclusive; x = no result shown; [ ] = dose if it differs, or a comment. Unless noted, the call rests on the fitted dose curve; in most records, active means well fitted inhibition curve with a large enough effect; inconclusive means small, poorly fitted or top-dose-only effect, or another doubt; inactive means no such curve, though single readings can be large or run the other way.
SMILES,Shiga toxin inh,Pf growth 48h,Pf growth 96h,CHX counter,NS1 function inh
O=C(C1CCCN(Cc2cc(Br)ccc2O)C1)N1CCCCC1 (stereo unspecified),n,8.28µM,u,n,n
COC(=O)C1=C(c2cccc(OCc3ccccc3)c2)C[C@@H]2CC[C@H]1N2C(=O)NCCOc1ccc(OC)cc1,x,7.4µM,u,x,x
O=C1c2ccccc2C(=O)N1Cc1ccccn1,n,n[5.75 µM],n,n,x
OC(c1cccs1)(c1cccs1)C1C[N+]2(CF)CCC1CC2 (stereo unspecified),n,10µM,2.3µM,n,n
CCN(CC)S(=O)(=O)c1csc(C(=O)OCC(=O)c2ccccc2)c1,41,n,u,33,n
C/C(=N/NS(=O)(=O)c1ccc(C)cc1)c1ccc2c(c1)OCO2,n,n,n,n,n
CCc1ccc(C(=O)NC(=S)NCc2cccnc2)cc1,n,n,n,n,n
CN(C)CCCN(C(=O)COc1ccc(Cl)cc1)c1nc2cc3c(cc2s1)OCO3,n,n,n,n,n
Nc1c(S(=O)(=O)c2ccccc2)c2nc3ccccc3nc2n1CCN1CCOCC1,n,u,u,n,n
Cc1cc(C)cc(C(=O)N(C)C2CCCN(Cc3ccccc3F)C2)c1 (stereo unspecified),n,u,u,n,n
O=C(C1CCCN(c2ncnc3c2nc2n3CCCCC2)C1)N1CCN(c2ccc(F)cc2)CC1 (stereo unspecified),n,9.3µM,u,n,n
COc1ccc(NC(=O)Nc2nccs2)cc1,85.3,n,x,32.2,n
O=c1cc(Cl)[nH]c(=O)n1CCNc1ncc(C(F)(F)F)cc1Cl,93.8,n,n,35.5,n
COc1cccc(/C=C/C(=C2/C(=O)N(c3ccccc3)N=C2C)c2ccccc2)c1OC,n,n,u,n,n
COc1ccc(CCNC(=O)COC(=O)c2cnccn2)cc1,n,x,n,n,n
Cc1ccc(C(=O)NCCNc2ncc(C(F)(F)F)cc2Cl)cc1[N+](=O)[O-],n,u,7.38µM,n,n
Nn1cnnc1SCC(=O)Nc1ccc2c(c1)OCCO2,n,n,n,12,n
O=C(NCc1ccccn1)C1CCN(S(=O)(=O)c2ccccc2)CC1,n,n,n,n,n
CCc1c(C(=O)Nc2ccncc2)csc1C,n,8.3µM,u,n,n
CC(C)OC12Oc3ccccc3C=C1N1CCC2CC1 (stereo unspecified),n,n,u,n,n
COc1ccc(-c2noc(N3CCC(C(=O)Nc4cccc(OC)c4)CC3)n2)cc1,24.6,u,n,11.5,n
CCOC(=O)c1c(NC(=O)CSc2nnc(-c3c[nH]c4ccccc34)n2CC)sc2c1CCCC2,n,u,12µM,n,u
COCCNc1nnc(SCC(=O)Nc2nnc(-c3ccccc3)o2)s1,x,n,n,x,x
C=CCNc1nc(C(=O)OCC(=O)NCc2cccc(Cl)c2)cs1,x,n,n,x,x
Cn1c(N)c(C(=O)Nc2ccccc2F)sc1=S,n,n,n,9.0,n
SMILES,Shiga toxin inh,Pf growth 48h,Pf growth 96h,CHX counter,NS1 function inh
Cc1nc(C)c(C(=O)NNC(=O)Nc2ccc(Cl)cc2)s1,n,n,n,n,n
N#CCC(=O)N/N=C/c1c2ccccc2cc2ccccc12,n,n,n,n,n
O/N=C1\CCSc2ccc(F)cc21,58,n,n,33,n
COc1ccc(-c2nnn3c2nc(NCc2ccccc2)c2ccccc23)cc1,n,n,n,n,x
CC(C)(C)C(=O)Nc1nc2ccc(S(C)(=O)=O)cc2s1,78,n,n,36,x
COc1ccccc1N=C1SCC(=O)N1c1ccccc1OC,n,n,n,n,n
O=C(c1cccc(C(F)(F)F)c1)C1CCCN(Cc2ccccc2O)C1 (stereo unspecified),n,u,8.28µM,n,n
CCOC(=O)N1CCN(C(=O)c2sc3nc(-c4ccc(F)cc4)cn3c2C)CC1,n,x,n,n,n
C/C(=N\NC(=O)c1cc(C)[nH]n1)C(C)(C)C,n,n,u,n,n
CCn1c(N)c(C(=O)Nc2ccccc2C(=O)OC)sc1=S,n,n,13.1µM,n,n
COc1cccc(C2CC(c3ccccc3OC)n3nc(N)nc3N2)c1 (stereo unspecified),n,x,u,n,n
COC(=O)C1=C(c2cccc(OCc3ccccc3)c2)C[C@@H]2CC[C@H]1N2C(=O)NCc1ccc(N(C)C)cc1,x,8.3µM,u,x,x
CN(c1ccccc1)S(=O)(=O)c1ccc(C(=O)NCc2cccs2)cc1,n,u,n,n,n
CSC1=NCCN1C(=O)c1ccc(C)cc1,n,n,n,n,n
Cc1cccc(Oc2nc(-c3ccncc3)nc3ccccc23)c1,n,1.7µM,1.5µM,n,n
COc1cc(C(=O)Nc2nc3ccc(C)cc3s2)ccc1OCc1c(C)noc1C,76,n,n,62,u
C[C@@H]1CC[C@H](O)/C=C/C(=O)O[C@H](C)CC[C@H](O)/C=C/C(=O)O1,n,u,10.4µM,n,n
O=[N+]([O-])c1ccc(CSc2nnc(Cc3ccccc3)n2-c2ccc(F)cc2)cc1,n,u,u,n,n
O=[N+]([O-])c1ncccc1Oc1nc(-c2cccnc2)nc2ccccc12,n,u,n,n,x
Nc1sc(-c2ccccc2)cc1C(=O)O,55,x,n,29,n
Nc1ccc(-c2nc3ccc(C(=O)O)cc3s2)cc1,n,n,n,n,n
Cc1cc(=O)[nH]c(SCc2cc(=O)n3nc(C)sc3n2)n1,n,x,u,n,n
COCCCNc1nc2c(-c3ccc(Cl)cc3)nnn2c2ccccc12,n,n,12µM,n,n
Cc1cccc(NC(=O)Cn2cccc2)c1,n,n,n,n,n
COc1cnc(-c2ccccc2)[nH]c1=O,n,n,n,n,x
SMILES,Shiga toxin inh,Pf growth 48h,Pf growth 96h,CHX counter,NS1 function inh
O=C1c2ccccc2C(=O)C1c1nccc2ccccc12,97,n,n,41,n
CCOC(=O)c1ccccc1NC(=O)c1cn(-c2ccc(C)c(C)c2)c(=O)c2ccccc12,n,u,u,n,n
Cc1ccc(S(=O)(=O)N2[C@@H](c3ccccc3F)C(C(=O)O)=CC[C@H]2c2ccc(Cl)c(Cl)c2)cc1,x,u,12µM,x,x
O=C(O)c1cc2ccccc2oc1=O,58.2,n,n,42.8,n
COc1ccc(/C=C/c2c(-c3ccc(OC)cc3)oc3ccccc23)cc1,n,u,u,n,n
COCCN(C(=O)c1cc(OC)c(OC)c(OC)c1)c1c(N)n(Cc2ccccc2)c(=O)[nH]c1=O,n,n,n,n,x
CNc1nc2cccnc2s1,n,n,n,n,n
CCn1c(N)c(C(=O)NCCOC)sc1=S,n,x,n,n,n
C=C(C)COc1ccc(-c2ncncc2-c2ccccc2OC)c(O)c1,n,13µM,u,n,n
Cc1ccc(S(=O)(=O)N2CCC(C(=O)NCc3ccccc3Cl)CC2)cc1,n,x,10.4µM,n,n
CN(CC(=O)Nc1cccc(F)c1)C(=O)CCCc1cccs1,n,n,n,n,n
S=C(Nc1ccccn1)NC1CCCCC1,n,u,u,n,n
CCOC(=O)c1ccc(Nc2cnc3ccccc3n2)cc1,77.9,n,n,46.6,n

# Screening data: PubChem, National Center for Advancing Translational Sciences (NCATS)
